Laboratory results from PubChem BioAssay.
Several values for one entry are separate records, joined by “and”; a condition that tells them apart may be missing. Equal values may be shown once. Results filed as inconclusive are left out. Activity calls are given as the source filed them. Cut-off read from the data, not from the text of the source, unless noted: active = inhibition above about 80%; inactive = the rest.

Assays:
[1] = system: Aerobactin synthetase IucA (Klebsiella pneumoniae); test: inhibition of K. pneumoniae IucA enzyme – biochemical, Tocris library, absorbance (AID 1345561; call rule not given here;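 note: 100% = enzyme without compound and 0% = no enzyme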); conditions: purified IucA enzyme assay, absorbance (OD) read-out; stronger effect = lower value;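 tested at 8 µM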
[2] = growth inhibition, single agents and combos, LFS_MB_1R, cell-based, cisplatin or BGB combos, synergistic combos for chromothripsis tumors (AID 1671452); conditions: LFS_MB_1R medulloblastoma cells, stronger effect = higher value;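 note: cells exposed for 96 hours before readout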
[3] = growth inhibition, single agents and combos, CRL2098, cell-based, BGB or cisplatin IC20 combos, synergistic combos for chromothripsis tumors (AID 1671454); conditions: CRL2098 osteosarcoma cells, drug combinations, stronger effect = higher value;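 note: cells exposed for 96 h before readout; 0% = vehicle DMSO and 100% = killing by high DMSO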
[4] = growth inhibition, single agents and combos, HD-MB03, cell-based, BGB or cisplatin IC20 combos, synergistic combos for chromothripsis tumors (AID 1671455; in the data active = inhibition above about 83%;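 note: 0% = vehicle DMSO and 100% = high DMSO as cytotoxic control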); conditions: HD-MB03 medulloblastoma cells, stronger effect = higher value
[5] = growth inhibition, single agents and combos, UWB1.289, cell-based, BGB or cisplatin combos, synergistic combos for chromothripsis tumors (AID 1671456); conditions: UWB1.289 ovarian carcinoma cells, stronger effect = higher value;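 note: cells exposed to compound for four days; 0% = vehicle DMSO and 100% = killing by high DMSO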
[6] = growth inhibition, single agents and combos, LFS_MB_2R, cell-based, cisplatin combos, synergistic combos for chromothripsis tumors (AID 1671457); conditions: LFS_MB_2R medulloblastoma cells, stronger effect = higher value;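 note: cells exposed to compound for four days before readout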
[7] = growth inhibition, MDA-MB-436, cell-based, BGB or cisplatin combos, synergistic combos for chromothripsis tumors (AID 1671458; call rule not given here;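 note: cells exposed for 96 hours; 0% = vehicle DMSO and 100% = killing by high DMSO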); conditions: MDA-MB-436 breast carcinoma growth inhibition, drug combinations, stronger effect = higher value
[8] = UWB1.289_BRCA1 ovarian cancer growth, cell-based, BGB or cisplatin combinations (AID 1671459); conditions: UWB1.289 BRCA1 ovarian carcinoma, drug combinations, stronger effect = higher value
[9] = drug combination toxicity in non-malignant astrocytes – cell-based, BGB or cisplatin IC20 combos, cytotoxicity control for chromothriptic childhood tumor combination screen (AID 1671460); conditions: Human astrocytes, viability inhibition, drug combinations, at 0.5 µM, stronger effect = higher value;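 note: cells exposed to compounds for 96 hours before viability readout; 0% = vehicle and 100% = killing control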
[10] = BT084 cell growth, single and combined drugs, ICGC_MB145, cisplatin and BGB IC40 combos (AID 1671461); conditions: BT084 medulloblastoma cells, drug combinations, stronger effect = higher value;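 note: cells exposed to drugs for 96 hours; 0% = vehicle DMSO and 100% = high DMSO full killing control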
[11] = RCMB18 cell growth, single agent and combined, cisplatin and BGB IC40 combos (AID 1671462); conditions: RCMB18 medulloblastoma cells, stronger effect = higher value;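 note: cells exposed to compound for four days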
[12] = CRL1545 cell growth, single agent and combined, cisplatin and BGB IC20 combos (AID 1671464); conditions: CRL1545 osteosarcoma cells, stronger effect = higher value;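 note: cells exposed to compound for 96 hours before readout; 0% = vehicle DMSO and 100% = high DMSO killing control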
[13] = compounds altering HSF1 focus formation in cells – imaging, Selleck Cancer Library (AID 1347162; in the data active = plate-normalised HSF1 focus index below about 0.46); conditions: human cells, HSF1 nuclear foci imaging, at 10 µM; SSMD: measured here: HSF1 foci SSMD mean; cell count: measured here: cell number; plate-normalised HSF1 focus index: stronger effect = lower value
[14] = chitosan synthesis blockers in C. neoformans – flow cytometry, Cibacron Brilliant Red staining (AID 1347148; call rule not given here;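 note: compound exposure lasted three days at 37 degrees C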); conditions: Cryptococcus neoformans chitosan, stronger effect = lower value; at 99.1 µM unless noted
[15] = rescue of PC12 cells from polyQ htt toxicity – LDH release (AID 1610); conditions: PC12 mutant huntingtin toxicity, final LDH at 4 uM, stronger effect = lower value
[16] = measured here: combination with BGB IC40, at 0.05 µM
[17] = measured here: combination with cisplatin, at 0.5 µM
[18] = measured here: combination with cisplatin, at 5 µM
[19] = measured here: combination with BGB at IC20, at 0.5 µM
[20] = measured here: combination with cisplatin at IC20, at 0.5 µM
[21] = measured here: combo with BGB at IC20, at 0.5 µM
[22] = measured here: combo with cisplatin at IC20, at 0.5 µM
[23] = measured here: inhibition with BGB combination, at 0.05 µM
[24] = measured here: inhibition with cisplatin combination, at 0.05 µM
[25] = measured here: BGB combination, at 0.5 µM
[26] = measured here: BGB combination, at 5 µM
[27] = measured here: cisplatin combination, at 0.5 µM
[28] = measured here: cisplatin combination, at 5 µM
[29] = BGB combination, concentration series, at 5 µM
[30] = cisplatin combination, concentration series, at 5 µM
[31] = measured here: combo with BGB IC20
[32] = measured here: combo with cisplatin IC20
[33] = cisplatin combination, at 0.5 µM
[34] = measured here: BGB IC40 combination 0.05 uM, at 0.05 µM
[35] = measured here: BGB IC40 combination, at 0.05 µM
[36] = measured here: with BGB IC20 combination, at 0.5 µM
[37] = measured here: with cisplatin IC20 combination, at 0.5 µM

CCCCCCCCCCC[C@@H](C[C@@H]1OC(=O)[C@H]1CCCCCC)OC(=O)[C@H](CC(C)C)NC=O
remaining activity [1]: 84.7% (inactive)

COc1ccc([C@@H]2Sc3ccccc3N(CCN(C)C)C(=O)[C@@H]2OC(C)=O)cc1
remaining activity [1]: 113% (inactive)

Cn1c(=O)c2[nH]cnc2n(C)c1=O
inhibition ([2]; at 0.5 µM): -21.9% (inactive) and -0.42% (inactive) and -31.4% (inactive)
inhibition [2, 16]: -26.4% and 1.86% and -7.92%
inhibition [2, 17]: -14.9% and -0.619% and -31.4%
inhibition [2, 18]: 8.09% and -20.9% and -28.9%
inhibition ([3]; at 0.5 µM): -26.5% (inactive) and -30.1% (inactive) and -56.1% (inactive)
inhibition [3, 19]: -30.2% and -27.7% and -48.2%
inhibition [3, 20]: -14.9% and -28.7% and -88%
inhibition ([4]; at 0.5 µM): -13.1% (inactive) and -5.07% (inactive) and -0.46% (inactive)
inhibition [4, 21]: -12% and -8.62% and 8.13%
inhibition [4, 22]: -20.1% and -3.43% and -7.86%
inhibition ([5]; at 0.5 µM): 4.45% (inactive) and -2.98% (inactive) and 2.06% (inactive)
inhibition [5, 23]: -14.7% and -27.6% and -12%
inhibition [5, 24]: -7.61% and -9.15% and -16.4%
inhibition ([6]; at 0.5 µM): -18.7% (inactive) and -17.5% (inactive) and -20.5% (inactive)
inhibition [6, 17]: -25.2% and -14.1% and -19.4%
inhibition [6, 18]: -67.2% and -2.43% and -20.9%
inhibition ([7]; at 0.5 µM): -17.5% (inactive) and -19.5% (inactive) and -13.6% (inactive)
inhibition [7, 25]: -12% and -14.3% and -17.1%
inhibition [7, 26]: -13.2% and -18.8% and -9.87%
inhibition [7, 27]: -40.2% and -33.9% and -18.2%
inhibition [7, 28]: -36.3% and -17.6% and -0.817%
inhibition [8, 29]: -19.8% and 16.6% and -0.184%
inhibition ([8]; at 0.5 µM): -1.02% (inactive) and -1.86% (inactive) and -8.23% (inactive)
inhibition [8, 30]: 10.1% and 4.75% and 18.9%
inhibition [9]: 0.61% (inactive) and -3.23% (inactive) and 6.04% (inactive)
inhibition [9, 31]: -5.91% and -4.46% and 10.7%
inhibition [9, 32]: -10.6% and -12% and 4.82%
inhibition ([10]; at 0.5 µM): -52.1% (inactive) and -29.3% (inactive) and -9.65% (inactive)
inhibition [10, 33]: -24.1% and -32.5% and -4.44%
inhibition ([10]; cisplatin combination, at 5 µM): -14.9% and -47.9% and -47.4%
inhibition [10, 34]: -3.16% and -19.9% and 10.3%
inhibition ([10]; single agent, at 5 µM): -10.6% and -25.6% and -15.2%
inhibition ([11]; at 0.5 µM): -12.3% (inactive) and -7.91% (inactive) and -23.8% (inactive)
inhibition ([11]; cisplatin combo, at 5 µM): -18.4% and 16.4% and 3.76%
inhibition [11, 35]: -15.1% and -0.46% and -14.9%
inhibition [11, 17]: 5.37% and -0.222% and -34.5%
inhibition ([11]; single agent, at 5 µM): -20% and -29.1% and -26.4%
inhibition ([12]; at 0.5 µM): 2.86% (inactive) and -13.9% (inactive) and -23% (inactive)
inhibition [12, 36]: 6.54% and -1.14% and 25.3%
inhibition [12, 37]: -1.22% and -20.4% and -47.1%
inhibition ([12]; single agent, at 0.05 µM): 6.84% and 45.8% and 6.98%
inhibition ([12]; single agent, at 5 µM): 18.7% and 15.6% and -12.3%

O=C1[C@H](CC[C@H](O)c2ccc(F)cc2)[C@@H](c2ccc(O)cc2)N1c1ccc(F)cc1
SSMD [13]: 0.185
cell count [13]: 6580
plate-normalised HSF1 focus index [13]: 1.01 (inactive)

CC(C)(C)NC[C@H](O)COc1nsnc1N1CCOCC1
remaining activity [1]: 95.7% (inactive)

COc1cc2nc(N3CCN(C(=O)c4ccco4)CC3)nc(N)c2cc1OC
remaining activity [1]: 96.4% (inactive)
fold fluorescence [14]: 6.39 [at 130.4 µM] (inactive)

NC(N)=NC(=O)c1nc(Cl)c(N)nc1N
remaining activity [1]: 101% (inactive)
fold fluorescence [14]: 7.16 [at 217.7 µM] (inactive)

O=C(c1ccccc1)c1ccc2n1CCC2C(=O)O (stereo not drawn)
normalised LDH release [15]: 0.828

CCOC(=O)C1=C(COCCN)NC(C)=C(C(=O)OC)C1c1ccccc1Cl (stereo not drawn)
remaining activity [1]: 107% (inactive)

Nc1c2c(nc3ccccc13)CCCC2
normalised LDH release [15]: 0.878
remaining activity [1]: 109% (inactive)

O=C1N=C(O)CN1/N=C/c1ccc(-c2ccc([N+](=O)[O-])cc2)o1
remaining activity [1]: 110% (inactive)
fold fluorescence [14]: 4.66 [at 159.1 µM] (inactive)

CNC(=O)Oc1ccc2c(c1)[C@]1(C)CCN(C)[C@@H]1N2C
normalised LDH release [15]: 0.859

CN1CCN(CCCN2c3ccccc3Sc3ccc(C(F)(F)F)cc32)CC1
fold fluorescence [14]: 10.1 [at 122.7 µM] (inactive)

CCn1cc(C(=O)O)c(=O)c2cc(F)c(N3CCNCC3)cc21
inhibition ([2]; at 0.5 µM): 16.4% (inactive)
inhibition [2, 16]: -0.695%
inhibition [2, 17]: 26.1%
inhibition [2, 18]: 22.9%
inhibition ([3]; at 0.5 µM): -43.9% (inactive)
inhibition [3, 19]: -32.8%
inhibition [3, 20]: -33.5%
inhibition ([4]; at 0.5 µM): -1.96% (inactive)
inhibition [4, 21]: -6.97%
inhibition [4, 22]: 4.39%
inhibition ([5]; at 0.5 µM): 3.04% (inactive)
inhibition [5, 23]: -22.6%
inhibition [5, 24]: -1.67%
inhibition ([6]; at 0.5 µM): -18.9% (inactive)
inhibition [6, 17]: -13.2%
inhibition [6, 18]: -11.8%
inhibition ([7]; at 0.5 µM): -18.4% (inactive)
inhibition [7, 25]: -12.8%
inhibition [7, 26]: -3.58%
inhibition [7, 27]: -41.9%
inhibition [7, 28]: -18.8%
inhibition [8, 29]: -3.45%
inhibition ([8]; at 0.5 µM): 2.01% (inactive)
inhibition [8, 30]: 12.5%
inhibition [9]: 5.02% (inactive)
inhibition [9, 31]: 10.6%
inhibition [9, 32]: -14.6%
inhibition ([10]; at 0.5 µM): -27.2% (inactive)
inhibition [10, 33]: -24.4%
inhibition ([10]; cisplatin combination, at 5 µM): -61.7%
inhibition [10, 34]: -27.3%
inhibition ([10]; single agent, at 5 µM): -32.3%
inhibition ([11]; at 0.5 µM): -5.94% (inactive)
inhibition ([11]; cisplatin combo, at 5 µM): -71.7%
inhibition [11, 35]: -15.2%
inhibition [11, 17]: 20.7%
inhibition ([11]; single agent, at 5 µM): -42.9%
inhibition ([12]; at 0.5 µM): -19.2% (inactive)
inhibition [12, 36]: -33.4%
inhibition [12, 37]: -12.1%
inhibition ([12]; single agent, at 0.05 µM): 20.3%
inhibition ([12]; single agent, at 5 µM): 24%

Fc1ccc([C@@H]2CCNC[C@H]2COc2ccc3c(c2)OCO3)cc1
remaining activity [1]: 109% (inactive)

CC[C@]1(O)C[C@@H]2CN(CCc3c([nH]c4ccccc34)[C@@](C(=O)OC)(c3cc4c(cc3OC)N(C)[C@H]3[C@@](O)(C(=O)OC)[C@H](OC(C)=O)[C@]5(CC)C=CCN6CC[C@]43[C@@H]65)C2)C1
fold fluorescence [14]: 15.3 [at 55 µM] (inactive)

CNCCCC12CCC(c3ccccc31)c1ccccc12
remaining activity [1]: 112% (inactive)

Cc1c(OCC(F)(F)F)ccnc1CS(=O)c1nc2ccccc2[nH]1 (stereo not drawn)
remaining activity [1]: 87.5% (inactive)

COc1ccc2c(c1)c(CC(=O)O)c(C)n2C(=O)c1ccc(Cl)cc1
remaining activity [1]: 120% (inactive)
fold fluorescence [14]: 4.17 [at 139.7 µM] (inactive)
